Consider 22 compounds from ChEMBL document CHEMBL2218924, “A broad activity screen in support of a chemogenomic map for kinase signalling research and drug discovery” (Biochem J, 2013).

Assay [1] concerns the target BDNF/NT-3 growth factors receptor (Homo sapiens) (UniProt Q16620). The note with it: at 10 µM.
Assay [2] deals with T1, Tyrosine-protein kinase TXK (Homo sapiens) (UniProt P42681).
T1 sequence (whole entry): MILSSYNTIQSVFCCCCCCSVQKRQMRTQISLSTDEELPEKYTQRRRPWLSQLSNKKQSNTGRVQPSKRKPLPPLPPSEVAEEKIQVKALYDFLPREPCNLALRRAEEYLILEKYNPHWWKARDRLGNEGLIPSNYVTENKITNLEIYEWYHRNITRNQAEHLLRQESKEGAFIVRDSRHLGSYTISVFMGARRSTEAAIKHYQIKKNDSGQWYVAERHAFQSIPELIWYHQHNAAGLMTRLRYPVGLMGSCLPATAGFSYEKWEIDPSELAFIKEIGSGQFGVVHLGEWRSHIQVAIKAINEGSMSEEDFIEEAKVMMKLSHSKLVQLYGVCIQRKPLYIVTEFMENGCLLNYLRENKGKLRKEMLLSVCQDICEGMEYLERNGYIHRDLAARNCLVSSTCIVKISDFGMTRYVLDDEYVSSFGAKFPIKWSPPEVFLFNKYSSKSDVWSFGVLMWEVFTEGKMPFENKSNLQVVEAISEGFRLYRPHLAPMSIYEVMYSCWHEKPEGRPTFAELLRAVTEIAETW
The following applies: at 1 µM.

The target in assay [3] is T1, Tyrosine-protein kinase TXK (Homo sapiens). The note with it: at 10 µM.
Assay [4] deals with T2, Serine/threonine-protein kinase ULK2 (Homo sapiens) (UniProt Q8IYT8).
T2 sequence (whole entry): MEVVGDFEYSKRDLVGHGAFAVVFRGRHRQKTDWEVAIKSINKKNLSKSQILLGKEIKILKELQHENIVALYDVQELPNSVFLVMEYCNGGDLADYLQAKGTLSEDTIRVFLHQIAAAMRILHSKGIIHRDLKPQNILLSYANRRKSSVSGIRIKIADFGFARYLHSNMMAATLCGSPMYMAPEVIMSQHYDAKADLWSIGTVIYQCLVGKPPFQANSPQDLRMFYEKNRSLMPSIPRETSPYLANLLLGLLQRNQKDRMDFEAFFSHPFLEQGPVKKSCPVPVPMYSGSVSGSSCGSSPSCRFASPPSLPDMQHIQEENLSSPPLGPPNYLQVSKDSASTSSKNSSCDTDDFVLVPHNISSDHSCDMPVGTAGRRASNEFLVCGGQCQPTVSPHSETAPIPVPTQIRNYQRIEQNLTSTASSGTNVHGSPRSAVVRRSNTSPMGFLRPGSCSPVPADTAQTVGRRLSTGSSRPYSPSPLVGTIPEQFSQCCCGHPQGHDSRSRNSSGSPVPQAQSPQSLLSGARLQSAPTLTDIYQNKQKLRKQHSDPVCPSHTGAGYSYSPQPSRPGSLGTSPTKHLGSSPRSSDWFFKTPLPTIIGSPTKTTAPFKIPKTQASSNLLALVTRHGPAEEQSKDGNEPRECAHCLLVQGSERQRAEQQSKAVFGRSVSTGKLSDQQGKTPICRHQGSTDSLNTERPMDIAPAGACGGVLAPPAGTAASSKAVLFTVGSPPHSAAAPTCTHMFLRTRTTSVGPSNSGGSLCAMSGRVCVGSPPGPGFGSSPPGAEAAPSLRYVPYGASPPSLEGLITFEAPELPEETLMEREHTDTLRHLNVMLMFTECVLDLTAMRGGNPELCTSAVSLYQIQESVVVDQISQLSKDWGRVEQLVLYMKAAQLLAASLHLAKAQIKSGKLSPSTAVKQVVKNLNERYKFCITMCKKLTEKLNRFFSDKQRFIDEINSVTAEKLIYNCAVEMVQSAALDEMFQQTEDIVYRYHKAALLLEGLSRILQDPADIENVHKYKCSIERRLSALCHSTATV
The following applies: at 1 µM.

Assay [5] addresses T3, Serine/threonine-protein kinase ULK3 (Homo sapiens) (UniProt Q6PHR2).
T3 sequence (whole entry): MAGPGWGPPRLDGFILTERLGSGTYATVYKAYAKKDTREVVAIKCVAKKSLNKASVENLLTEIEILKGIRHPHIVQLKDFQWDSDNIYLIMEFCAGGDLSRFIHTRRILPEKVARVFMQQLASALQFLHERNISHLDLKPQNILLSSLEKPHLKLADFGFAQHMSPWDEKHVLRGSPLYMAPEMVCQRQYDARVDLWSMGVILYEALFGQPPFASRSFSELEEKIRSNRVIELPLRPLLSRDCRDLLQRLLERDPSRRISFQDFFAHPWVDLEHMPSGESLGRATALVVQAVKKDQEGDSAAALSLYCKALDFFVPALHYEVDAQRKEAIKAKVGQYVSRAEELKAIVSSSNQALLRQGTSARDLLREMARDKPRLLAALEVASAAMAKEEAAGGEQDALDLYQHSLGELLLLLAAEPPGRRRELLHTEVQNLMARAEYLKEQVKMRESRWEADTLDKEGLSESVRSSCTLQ
The note with it: at 1 µM.

For assay [6], the target named is T3, Serine/threonine-protein kinase ULK3 (Homo sapiens). The note with it: at 10 µM.
The target in assay [7] is Serine/threonine-protein kinase VRK2 (Homo sapiens) (UniProt Q86Y07). The following applies: at 1 µM.
For assay [8], the target named is Serine/threonine-protein kinase WNK2 (Homo sapiens) (UniProt Q9Y3S1). The following applies: at 1 µM.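 Also: residual WNK2 kinase activity expressed as percent of uninhibited control, assayed in MOPS buffer at pH 7.0 containing EDTA.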
The target of assay [9] is T2, Serine/threonine-protein kinase ULK2 (Homo sapiens). The following applies: at 10 µM.
The target in assay [10] is Serine/threonine-protein kinase VRK2 (Homo sapiens) (UniProt Q86Y07). The following applies: at 10 µM.

As a reminder, the residual activity is the signal under treatment as a percentage of the control signal.

Chain of Serine/threonine-protein kinase VRK2 (Homo sapiens) (Q86Y07 whole entry): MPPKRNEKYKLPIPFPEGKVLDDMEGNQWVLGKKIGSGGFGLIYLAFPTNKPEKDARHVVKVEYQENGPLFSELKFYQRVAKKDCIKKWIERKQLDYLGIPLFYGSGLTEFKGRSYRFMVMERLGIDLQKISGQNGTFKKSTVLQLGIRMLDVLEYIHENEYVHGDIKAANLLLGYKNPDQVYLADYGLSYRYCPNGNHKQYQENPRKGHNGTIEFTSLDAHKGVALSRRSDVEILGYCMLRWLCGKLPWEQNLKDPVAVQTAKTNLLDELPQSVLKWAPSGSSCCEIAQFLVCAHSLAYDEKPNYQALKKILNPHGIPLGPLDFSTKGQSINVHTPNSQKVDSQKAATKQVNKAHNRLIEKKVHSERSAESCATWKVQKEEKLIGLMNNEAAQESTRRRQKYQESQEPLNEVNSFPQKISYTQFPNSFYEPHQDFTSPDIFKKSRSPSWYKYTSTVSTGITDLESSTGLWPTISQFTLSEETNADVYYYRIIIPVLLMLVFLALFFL
Chain of Serine/threonine-protein kinase WNK2 (Homo sapiens) (Q9Y3S1 whole entry): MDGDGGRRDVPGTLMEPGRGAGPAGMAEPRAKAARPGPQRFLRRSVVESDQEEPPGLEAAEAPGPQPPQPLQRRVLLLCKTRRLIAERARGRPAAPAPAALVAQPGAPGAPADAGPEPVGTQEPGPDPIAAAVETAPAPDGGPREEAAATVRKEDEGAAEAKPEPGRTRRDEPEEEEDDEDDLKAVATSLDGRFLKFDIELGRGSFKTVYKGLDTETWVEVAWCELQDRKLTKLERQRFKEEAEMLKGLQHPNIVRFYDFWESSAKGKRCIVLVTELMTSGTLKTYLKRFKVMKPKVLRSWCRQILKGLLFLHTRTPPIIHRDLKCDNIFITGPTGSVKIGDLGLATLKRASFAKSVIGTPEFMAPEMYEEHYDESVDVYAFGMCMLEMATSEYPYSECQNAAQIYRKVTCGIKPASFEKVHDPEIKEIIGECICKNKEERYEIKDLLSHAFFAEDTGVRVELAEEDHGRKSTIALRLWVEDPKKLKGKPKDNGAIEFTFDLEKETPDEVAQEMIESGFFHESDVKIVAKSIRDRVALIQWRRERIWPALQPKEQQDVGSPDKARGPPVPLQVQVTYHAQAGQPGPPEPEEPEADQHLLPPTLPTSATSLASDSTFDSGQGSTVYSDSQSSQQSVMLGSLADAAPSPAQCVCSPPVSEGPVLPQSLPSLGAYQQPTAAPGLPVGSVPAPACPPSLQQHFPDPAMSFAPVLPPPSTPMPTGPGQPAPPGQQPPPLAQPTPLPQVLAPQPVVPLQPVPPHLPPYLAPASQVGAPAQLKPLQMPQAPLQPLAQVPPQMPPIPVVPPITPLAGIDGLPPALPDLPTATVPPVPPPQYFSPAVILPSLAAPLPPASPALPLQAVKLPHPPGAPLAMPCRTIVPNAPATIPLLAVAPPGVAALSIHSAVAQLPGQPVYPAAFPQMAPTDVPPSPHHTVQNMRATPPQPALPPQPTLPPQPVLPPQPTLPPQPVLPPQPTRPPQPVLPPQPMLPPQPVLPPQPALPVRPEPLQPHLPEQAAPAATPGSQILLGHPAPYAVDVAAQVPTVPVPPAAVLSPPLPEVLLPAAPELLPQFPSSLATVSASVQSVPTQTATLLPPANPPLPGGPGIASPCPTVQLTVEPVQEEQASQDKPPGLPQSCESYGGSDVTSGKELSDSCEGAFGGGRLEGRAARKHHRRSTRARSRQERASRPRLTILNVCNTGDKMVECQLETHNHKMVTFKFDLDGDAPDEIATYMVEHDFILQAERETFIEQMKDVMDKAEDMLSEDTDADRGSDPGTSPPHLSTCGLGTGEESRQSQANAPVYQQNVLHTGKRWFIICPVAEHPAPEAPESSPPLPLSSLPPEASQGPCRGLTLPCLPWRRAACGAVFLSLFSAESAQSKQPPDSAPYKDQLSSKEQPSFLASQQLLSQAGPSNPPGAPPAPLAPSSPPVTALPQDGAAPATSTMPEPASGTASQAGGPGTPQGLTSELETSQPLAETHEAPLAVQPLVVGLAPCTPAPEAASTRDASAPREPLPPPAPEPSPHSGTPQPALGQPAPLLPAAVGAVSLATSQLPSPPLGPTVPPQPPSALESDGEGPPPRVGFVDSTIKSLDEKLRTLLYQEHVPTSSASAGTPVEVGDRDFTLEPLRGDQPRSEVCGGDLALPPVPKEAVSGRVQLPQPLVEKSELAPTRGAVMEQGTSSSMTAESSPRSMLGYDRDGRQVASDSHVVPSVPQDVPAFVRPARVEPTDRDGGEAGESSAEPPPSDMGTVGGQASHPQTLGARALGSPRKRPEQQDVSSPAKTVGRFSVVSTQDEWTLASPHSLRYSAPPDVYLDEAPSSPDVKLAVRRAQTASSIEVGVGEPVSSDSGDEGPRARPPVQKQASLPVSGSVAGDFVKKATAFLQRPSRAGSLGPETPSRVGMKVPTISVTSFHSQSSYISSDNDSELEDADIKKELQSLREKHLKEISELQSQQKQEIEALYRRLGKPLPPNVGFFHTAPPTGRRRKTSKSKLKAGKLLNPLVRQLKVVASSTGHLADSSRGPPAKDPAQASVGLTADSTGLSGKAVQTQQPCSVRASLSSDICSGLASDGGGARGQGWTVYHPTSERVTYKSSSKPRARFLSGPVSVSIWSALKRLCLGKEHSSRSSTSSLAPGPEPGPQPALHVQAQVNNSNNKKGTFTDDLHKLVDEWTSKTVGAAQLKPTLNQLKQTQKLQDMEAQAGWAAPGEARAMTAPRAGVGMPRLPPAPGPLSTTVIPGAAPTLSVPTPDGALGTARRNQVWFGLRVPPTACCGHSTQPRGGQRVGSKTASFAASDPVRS
Chain of BDNF/NT-3 growth factors receptor (Homo sapiens) (Q16620 32-822 limits assumed): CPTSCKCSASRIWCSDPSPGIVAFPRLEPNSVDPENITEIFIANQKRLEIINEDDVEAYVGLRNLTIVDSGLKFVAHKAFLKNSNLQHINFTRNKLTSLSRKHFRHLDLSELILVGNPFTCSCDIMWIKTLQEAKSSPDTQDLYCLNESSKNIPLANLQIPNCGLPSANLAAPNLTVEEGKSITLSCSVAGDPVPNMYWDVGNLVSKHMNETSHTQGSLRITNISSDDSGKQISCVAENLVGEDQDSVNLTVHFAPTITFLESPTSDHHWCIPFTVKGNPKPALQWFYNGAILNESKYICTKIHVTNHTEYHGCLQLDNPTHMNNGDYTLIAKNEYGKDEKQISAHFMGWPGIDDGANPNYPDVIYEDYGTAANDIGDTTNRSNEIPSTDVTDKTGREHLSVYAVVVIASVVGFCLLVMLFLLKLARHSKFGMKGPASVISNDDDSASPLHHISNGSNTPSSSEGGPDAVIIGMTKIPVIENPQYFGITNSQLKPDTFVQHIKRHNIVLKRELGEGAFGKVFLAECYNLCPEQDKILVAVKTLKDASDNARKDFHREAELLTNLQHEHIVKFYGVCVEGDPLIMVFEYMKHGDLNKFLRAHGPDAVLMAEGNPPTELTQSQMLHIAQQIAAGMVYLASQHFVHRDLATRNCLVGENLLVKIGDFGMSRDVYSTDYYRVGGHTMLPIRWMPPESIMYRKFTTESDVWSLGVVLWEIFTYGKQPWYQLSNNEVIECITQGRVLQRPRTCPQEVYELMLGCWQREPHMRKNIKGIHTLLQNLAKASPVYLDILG

With `Cn1c2ccccc2c2c3c(c4c5ccccc5n(CCC#N)c4c21)CNC3=O`, the residual activity in assay [1] is -12%; in [2], 8%; in [3], 8%; in assay [4] it was 99%; in [5] it was 39%; in [6], 16%. Moreover, the residual activity in assay [7] and in assay [8] was 97% (inactive) each time.
For `CCCC(=O)Oc1ccc2[nH]c(C(=O)c3cc4ccccc4[nH]3)cc2c1`, the residual activity in [1] stood at 13%; in assay [2], 102%; in [3], 82%; in assay [4] it was 103%; in [9] it was 97%; in [5], 105%. Besides, the residual activity was 85% in assay [6], 105% (inactive) in assay [7] and 84% in assay [10].
For `O=C(O)/C=C/c1cc(Br)c(Br)c(Br)c1Br`, the residual activity in assay [1] came to 83%; in assay [2] it was 94%; in assay [3] it was 95%; in [4], 109%; in assay [9], 107%; in assay [5] it was 98%. Moreover, the residual activity is 93% in assay [6], 109% (inactive) in assay [7] and 105% in assay [10].
For `Nc1nccc(-c2c(-c3ccc(F)cc3)ncn2C2CCNCC2)n1`, the residual activity in [1] is 61%; in [2], 83%; in assay [3] it was 64%.
For `O=c1cc(N2CCOCC2)oc2c1ccc1ccccc12`, the residual activity in [1] came out at 102%; in [2], 90%; in [3] it was 85%; in assay [4], 102%; in assay [9], 88%; in [5], 106%. The residual activity in assay [6] is 94%; in assay [7] it was 105% (inactive); in assay [10], 90%; in [8], 110% (inactive).
`COc1cc2c(cc1OC)-c1n[nH]c(Nc3cccc(F)c3)c1C2`: the residual activity in assay [1] was 31%; in assay [2] it was 64%; in assay [3], 20%; in [5], 98%; in assay [6], 72%; in [8], 78% (inactive).
`COc1cc2ncnc(Nc3cccc(Cl)c3)c2cc1OC`: the residual activity is 61% in assay [1]; 87% in assay [2]; 49% in assay [3]; 104% in assay [4]; 100% in assay [9]; 102% in assay [5]. Also, the residual activity in assay [6] was 79%; in assay [7] it was 102% (inactive); in assay [10], 74%.
Regarding `CCCCc1c(-c2ccc(OC)cc2)[nH]c2nccnc12`, the residual activity was 76% in assay [1]; 53% in [2]; 55% in assay [3]; 68% in [5]; 69% in [6]; 105% (inactive) in [7]. Also, the residual activity in assay [10] was 100%; in assay [8], 105% (inactive).
As to `O=C(NC(NC(=S)Nc1ccc(F)c([N+](=O)[O-])c1)C(Cl)(Cl)Cl)C(c1ccccc1)c1ccccc1` (stereo not given), the residual activity in [1] worked out at 89%; in assay [2], 82%; in assay [3] it was 76%; in [4] it was 96%; in [5], 97%; in assay [6] it was 98%. Further, the residual activity in assay [10] was determined as 95%.
In the case of `COc1ccc(CNC(=O)Nc2ncc([N+](=O)[O-])s2)cc1`, the residual activity was 110% in assay [1], 67% in assay [2] and 74% in assay [3].
For `O=C(CCCc1ccc(-c2ccccc2F)cc1)Nc1ccc(O)cc1`, the residual activity in assay [1] worked out at 100%; in [2], 99%; in [3], 89%; in assay [4], 112%; in assay [9], 98%; in assay [5], 101%. In addition, the residual activity in [6] is 95%; in [7], 102% (inactive); in assay [10] it was 96%; in assay [8], 104% (inactive).
`O=C(Nc1nc2ccccc2n1CCN1CCOCC1)c1cccc([N+](=O)[O-])c1`: the residual activity in assay [1] was determined as 15%; in assay [2], 104%; in [3] it was 77%; in assay [5], 103%; in assay [6], 83%.
Consider `O=C(c1cc2cc(O)ccc2[nH]1)c1cc2cc(O)ccc2[nH]1`, for which the residual activity was -12% in assay [1]; 64% in assay [2]; 22% in assay [3]; 82% in [4]; 38% in assay [9]; 73% in [5]. In addition, the residual activity in [6] is 22%; in assay [7] it was 72% (inactive); in assay [10] it was 37%; in assay [8], 83% (inactive).
Take `CC(C)c1nn(-c2c(Cl)cccc2Cl)c2nc(Cc3ccc(OCCO)cc3)[nH]c(=O)c12`: the residual activity amounted to 79% in assay [1]; 96% in [2]; 99% in assay [3]; 81% in assay [4]; 49% in assay [9]; 84% in assay [5]. For the same compound, the residual activity was 45% in assay [6], 100% (inactive) in [7], 96% in assay [10] and 108% (inactive) in assay [8].
Regarding `CCN(CC)CCNC(=O)c1c(C)[nH]c(/C=C2\C(=O)Nc3ccc(Cl)cc32)c1C`, the residual activity in assay [1] was -12%; in assay [2] it was 70%; in [3], 21%; in assay [4], 23%; in assay [9], 2%; in [5] it was 17%. Moreover, the residual activity in [6] was found to be 2%.
On to `CC(C)(C)c1nc2c3ccc(F)cc3c3c(=O)[nH]ccc3c2[nH]1`, for which the residual activity is -2% in assay [1]; 63% in assay [2]; 57% in [3]; 26% in assay [4]; 25% in assay [9]; 56% in assay [5]. In addition, the residual activity in [6] came to 13%.
As to `COc1cc2nccc(Oc3ccc(NC(=S)NC(=O)c4ccccc4C)cc3)c2cc1OC`, the residual activity in [1] came out at 25%; in assay [2] it was 88%; in assay [3], 37%; in assay [4] it was 101%; in assay [9], 93%; in [5], 99%. Moreover, the residual activity is 76% in assay [6], 93% (inactive) in assay [7], 90% in [10] and 76% (inactive) in [8].
Turning to `COc1cc2nccc(Oc3ccc(NC(=O)Nc4cc(C)on4)c(Cl)c3)c2cc1OC`, the residual activity was -10% in assay [1]; 98% in assay [2]; 45% in [3]; 97% in [4]; 99% in assay [9]; 103% (inactive) in [7]. The residual activity in assay [8] was 100% (inactive).
Consider `Nc1ncnc2c1c(-c1ccc(Oc3ccccc3)cc1)cn2C1CCCC1`, for which the residual activity in [1] is -9%; in assay [2], 18%; in assay [3], 1%; in [4], 98%; in [6], 45%; in [7] it was 85% (inactive). Besides, the residual activity is 72% in assay [10] and 103% (inactive) in [8].
`O=C1NC(=O)C(c2cn(CCCn3ccnc3)c3ccccc23)=C1Nc1ccccc1`: the residual activity in [1] was 18%.
As for `CCOC(=O)c1c(C)[nH]c(/C=C2\C(=O)Nc3ccccc32)c1C`, the residual activity worked out at 45% in assay [1]; 97% in assay [2]; 91% in assay [3]; 76% in assay [5]; 70% in [6].
As for `O=C1C(Cl)=C(N2C(=O)CCC2=O)C(=O)c2ccccc21`, the residual activity in assay [1] is 93%; in [2], 76%; in assay [3] it was 87%; in [5] it was 87%; in assay [6], 97%; in assay [7], 93% (inactive). Besides, the residual activity in [10] was 98%; in [8], 89% (inactive).
